Results reported in the supplement of paper PMC11732987, “Enantioselective OTUD7B fragment discovery through chemoproteomics screening and high-throughput optimisation” (Communications Chemistry, 2025).

Columns and labels:
Experiment in all cases: log2 ratio of Biotin-Ahx-Ub-VS probe labelling (compound/DMSO); higher = less target engagement, active = hit call of the paper (q ≤ 0.05, log2 ratio ≤ -1)
Settings in all cases: treatment time: 3 h
[1] = compound: CCC1N(CCc2sccc12)C(=O)CCl
Summary of the method: (§1)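 HEK293T lysate (495 µg per sample, in Tris/CHAPS/IGEPAL buffer with protease inhibitors) was exposed in triplicate to compound at 50 or 200 µM, or to DMSO, for 3 h, then to Biotin-Ahx-Ub-VS (0.5 µM final) for 1 h. The labelled DUBs were enriched on NeutrAvidin, digested with LysC and trypsin, and analysed by diaPASEF LC-MS/MS. Average base-two log ratios of compound over DMSO came from median-normalised label-free quantities by unpaired t-test. Only proteins with at least 2 unique peptides were used.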

[2] = compound: CN1c2ccccc2C(CS1(=O)=O)NC(=O)CCl
Summary of the method: as §1

[3] = compound: Cl.ClCC(=O)N1CCc2ncncc2C1
Summary of the method: as §1

[4] = compound: Cl.Cn1ncc2C(CCCc12)NC(=O)CCl
Summary of the method: as §1

[5] = compound: ClCC(=O)NC1CCOc2ccccc12
Summary of the method: as §1

[6] = compound: ClCC(=O)NC1CCCc2ccccc12
Summary of the method: (§2)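 Spectronaut label-free, global-median-normalised protein quantities underlie these values, which are average ratios of compound to vehicle from an unpaired t-test. They are reported as log2 and include only proteins identified by two or more unique peptides. Samples of HEK293T lysate (495 µg) were treated in triplicate with a compound concentration series or vehicle for 3 h, then labelled with Biotin-Ahx-Ub-VS at 0.5 µM final for 1 h before NeutrAvidin enrichment, LysC and trypsin digestion, and diaPASEF LC-MS/MS.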

[7] = compound: ClCC(=O)N[C@@H]1CCCc2ccccc12
Summary of the method: as §2

[8] = compound: ClCC(=O)N[C@H]1CCCc2ccccc12
Summary of the method: as §2

[9] = compound: CCC1N(CCc2cc(OC)c(Cl)cc12)C(=O)CCl
Summary of the method: as §1

[10] = compound: CCCC1N(CCc2cc(OC)c(OC)cc12)C(=O)CCl
Summary of the method: as §1

Measured: log2 ratio of Biotin-Ahx-Ub-VS probe labelling

USP19 (UniProt O94966)
Sequence of UniProt O94966 (O94966 whole entry): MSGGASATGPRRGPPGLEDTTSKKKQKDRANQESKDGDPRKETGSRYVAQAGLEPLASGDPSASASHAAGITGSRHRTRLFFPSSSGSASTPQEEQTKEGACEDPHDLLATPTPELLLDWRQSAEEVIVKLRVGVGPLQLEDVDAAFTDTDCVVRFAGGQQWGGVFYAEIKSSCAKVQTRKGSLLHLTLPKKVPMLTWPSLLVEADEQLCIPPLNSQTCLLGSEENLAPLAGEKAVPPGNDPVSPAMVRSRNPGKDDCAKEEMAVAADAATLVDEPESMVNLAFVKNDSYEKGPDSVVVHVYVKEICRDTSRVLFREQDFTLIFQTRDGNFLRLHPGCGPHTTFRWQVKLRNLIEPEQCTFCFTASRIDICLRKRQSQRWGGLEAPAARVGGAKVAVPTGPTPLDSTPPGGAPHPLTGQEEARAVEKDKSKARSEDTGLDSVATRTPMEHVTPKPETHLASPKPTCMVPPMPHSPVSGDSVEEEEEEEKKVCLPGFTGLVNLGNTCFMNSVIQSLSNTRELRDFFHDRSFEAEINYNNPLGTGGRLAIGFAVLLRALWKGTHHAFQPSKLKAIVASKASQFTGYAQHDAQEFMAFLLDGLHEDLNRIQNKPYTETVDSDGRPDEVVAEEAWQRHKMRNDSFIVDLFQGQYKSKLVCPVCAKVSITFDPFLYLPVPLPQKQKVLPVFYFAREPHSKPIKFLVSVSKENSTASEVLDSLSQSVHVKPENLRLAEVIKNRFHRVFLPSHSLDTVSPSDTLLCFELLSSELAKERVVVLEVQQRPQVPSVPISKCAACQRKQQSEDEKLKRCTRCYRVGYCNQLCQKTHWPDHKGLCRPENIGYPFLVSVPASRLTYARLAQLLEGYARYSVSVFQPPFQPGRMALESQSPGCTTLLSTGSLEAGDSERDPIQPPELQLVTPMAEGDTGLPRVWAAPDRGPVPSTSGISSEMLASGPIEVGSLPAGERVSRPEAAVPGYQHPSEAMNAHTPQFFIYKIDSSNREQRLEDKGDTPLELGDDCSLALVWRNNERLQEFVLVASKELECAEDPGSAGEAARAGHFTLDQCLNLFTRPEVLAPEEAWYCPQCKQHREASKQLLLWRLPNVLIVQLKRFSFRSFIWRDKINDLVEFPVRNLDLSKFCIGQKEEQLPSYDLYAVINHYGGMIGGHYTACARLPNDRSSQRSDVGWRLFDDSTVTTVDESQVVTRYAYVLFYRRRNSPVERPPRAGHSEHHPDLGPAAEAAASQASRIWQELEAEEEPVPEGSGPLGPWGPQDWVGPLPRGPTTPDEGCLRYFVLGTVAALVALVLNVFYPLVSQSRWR
active: [3]; compound concentration: 200uM -1.13 | [9]; compound concentration: 200uM -2.38 | [10]; compound concentration: 50uM -1.67 | [10]; compound concentration: 200uM -3.32
inactive: [1]; compound concentration: 50uM -0.285 | [1]; compound concentration: 200uM -0.845 | [2]; compound concentration: 50uM -0.191 | [2]; compound concentration: 200uM -0.286 | [3]; compound concentration: 50uM -0.264 | [4]; compound concentration: 50uM 0.00316 | [4]; compound concentration: 200uM -0.0581 | [5]; compound concentration: 50uM -0.218 | [5]; compound concentration: 200uM -0.211 | [6]; compound concentration: 0.78uM 0.0115 | [6]; compound concentration: 1.56uM 0.0325 | [6]; compound concentration: 3.13uM -0.14 | [6]; compound concentration: 6.25uM -0.00117 | [6]; compound concentration: 12.5uM -0.0872 | [6]; compound concentration: 25uM -0.173 | [6]; compound concentration: 50uM -0.131 | [6]; compound concentration: 100uM -0.081 | [6]; compound concentration: 200uM -0.216 | [7]; compound concentration: 0.78uM -0.105 | [7]; compound concentration: 1.56uM -0.0178 | [7]; compound concentration: 3.13uM -0.00588 | [7]; compound concentration: 6.25uM 0.0401 | [7]; compound concentration: 12.5uM -0.0591 | [7]; compound concentration: 25uM -0.121 | [7]; compound concentration: 50uM -0.26 | [7]; compound concentration: 100uM -0.182 | [7]; compound concentration: 200uM -0.339 | [8]; compound concentration: 0.78uM -0.0486 | [8]; compound concentration: 1.56uM -0.0156 | [8]; compound concentration: 3.13uM 0.00736 | [8]; compound concentration: 6.25uM 0.0504 | [8]; compound concentration: 12.5uM -0.0195 | [8]; compound concentration: 25uM -0.0989 | [8]; compound concentration: 50uM -0.0366 | [8]; compound concentration: 100uM -0.126 | [8]; compound concentration: 200uM -0.311 | [9]; compound concentration: 50uM -0.648

EIF3H (UniProt O15372)
Sequence of UniProt O15372 (O15372 whole entry): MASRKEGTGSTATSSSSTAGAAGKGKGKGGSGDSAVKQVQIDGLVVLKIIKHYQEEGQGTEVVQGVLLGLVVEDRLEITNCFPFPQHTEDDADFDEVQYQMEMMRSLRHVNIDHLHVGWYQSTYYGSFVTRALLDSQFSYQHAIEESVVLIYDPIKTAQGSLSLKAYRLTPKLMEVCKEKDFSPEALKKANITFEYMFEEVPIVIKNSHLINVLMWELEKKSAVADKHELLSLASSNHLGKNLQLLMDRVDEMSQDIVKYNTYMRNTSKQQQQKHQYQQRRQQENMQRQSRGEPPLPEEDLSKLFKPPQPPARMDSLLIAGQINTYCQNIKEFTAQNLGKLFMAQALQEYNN
inactive: [1]; compound concentration: 50uM 4e-05 | [1]; compound concentration: 200uM -0.0195 | [2]; compound concentration: 50uM 0.0525 | [2]; compound concentration: 200uM 0.0675 | [3]; compound concentration: 50uM -0.0138 | [3]; compound concentration: 200uM -0.124 | [4]; compound concentration: 50uM -0.0892 | [4]; compound concentration: 200uM -0.0788 | [5]; compound concentration: 50uM 0.0209 | [5]; compound concentration: 200uM -0.0491 | [6]; compound concentration: 0.78uM -0.172 | [6]; compound concentration: 1.56uM 0.005 | [6]; compound concentration: 3.13uM 0.0821 | [6]; compound concentration: 6.25uM -0.12 | [6]; compound concentration: 12.5uM -0.146 | [6]; compound concentration: 25uM -0.153 | [6]; compound concentration: 50uM 0.125 | [6]; compound concentration: 100uM 0.0329 | [6]; compound concentration: 200uM -0.275 | [7]; compound concentration: 0.78uM -0.105 | [7]; compound concentration: 1.56uM 0.0364 | [7]; compound concentration: 3.13uM -0.02 | [7]; compound concentration: 6.25uM 0.0572 | [7]; compound concentration: 12.5uM 0.182 | [7]; compound concentration: 25uM -0.109 | [7]; compound concentration: 50uM 0.0801 | [7]; compound concentration: 100uM 0.0419 | [7]; compound concentration: 200uM 0.454 | [8]; compound concentration: 0.78uM 0.0712 | [8]; compound concentration: 1.56uM -0.0618 | [8]; compound concentration: 3.13uM -0.213 | [8]; compound concentration: 6.25uM 0.288 | [8]; compound concentration: 12.5uM 0.201 | [8]; compound concentration: 25uM 0.184 | [8]; compound concentration: 50uM 0.306 | [8]; compound concentration: 100uM -0.0743 | [8]; compound concentration: 200uM 0.179 | [9]; compound concentration: 50uM -0.165 | [9]; compound concentration: 200uM -0.139 | [10]; compound concentration: 50uM 0.00258 | [10]; compound concentration: 200uM 0.0942
